Measurements reported in PubChem BioAssay.
Several values for one entry are separate records, joined by “and”; a condition that tells them apart may be missing. Equal values may be shown once. Activity calls are given as the source filed them.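 Rule for the calls, unless noted: active = thallium flux through the channel raised or lowered by more than 3 SD from vehicle-only wells, actives on both sides; inactive = the rest.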

Assays:
[1] = blockers of polyQ-driven CASP3 activation – cell-based (AID 1583); settings: polyglutamine-induced caspase-3 activation, cell assay; stronger effect = higher value;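 tested at 10 µM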
[2] = yeast 75Q aggregation reduction – 75Q-TubU reporter (AID 1593); settings: Yeast 75Q polyglutamine aggregation reporter
[3] = blockers of cytochrome c efflux from mitochondria – biochemical, purified mitochondria (AID 1603); settings: stronger effect = lower value;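 note: mouse liver mitochondria challenged with calcium chloride; signal normalized to the plate average as 100%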
[4] = polyglutamine aggregate formation blockers (AID 1604); settings: polyglutamine-induced protein aggregation inhibition assay; stronger effect = higher value; tested at 2.5 µM
[5] = glutamate transport activators, MN-1 cells, MN-1 cell line (AID 1612); settings: MN-1 motor neuron cells, stronger effect = higher value;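 note: tested at 1 µM final; 0% = mean of DMSO vehicle wells on each plate; positive means more glutamate uptake than control and negative means less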
[6] = signal quenchers or enhancers, Cy5 substrate/SSB – biochemical, NIH Clinical Collection, E. coli SSB, artefact control for HCV NS3 helicase inhibitor project (AID 743268; call rule not given here); settings: Cy5-oligo bound E. coli SSB, fluorescence interference
[7] = system: Hepatitis C virus NS3 helicase; assay: blockers of NS3h binding to DNA – biochemical, fluorescence polarization, NIH Clinical Collection, primary screen (AID 743270; call rule not given here); settings: NS3 helicase binding to Cy5-dT15 DNA, stronger effect = higher value, concentration not given here
[8] = target: Single-stranded DNA-binding protein (Escherichia coli (strain K12)) (UniProt P0AGE0); assay: SSB-ssDNA binding inhibitors – biochemical, fluorescence polarization, NIH Clinical Collection, counter-screen for HCV NS3 helicase inhibitor project (AID 743271; in the data active = inhibition above about 28%); settings: E. coli SSB-DNA binding, stronger effect = higher value, concentration not given here
[9] = compounds distorting NS3 helicase fluorescence signal – biochemical, NIH Clinical Collection, artefact control for HCV NS3 helicase inhibitor project (AID 743272; call rule not given here;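 note: HCV NS3 helicase with a Cy5 labelled single stranded DNA probe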); settings: fluorescence interference counterscreen, HCV NS3 helicase assay; stronger effect = lower value
[10] = galactose survival enhancers in mitochondrial complex I cybrids – cell-based, galactose medium, ATP luminescence, primary screen (AID 1645843;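 active = z-score of at least 1.8 in each of two replicates, scored against plate mean and spread of sample wells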;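 note: positive z means more ATP and so rescue of galactose-driven cybrid death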); settings: complex I mutant cybrid cells, 72 h, stronger effect = higher value
F380Y/beta4 = assay: BK channel mutant inhibitors and activators – cell-based, U2OS BacMam, thallium flux, beta subunits, selectivity assay, profiling panel (AID 1259406); settings: U2OS BacMam BK variants, at 30 µM;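 note: initial slope of Thallos dye fluorescence rise after thallium is added; log ratio against the mean of 0.3% DMSO vehicle wells on the same plate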
[11] = target: Calcium-activated potassium channel subunit alpha-1 (Homo sapiens) + Leucine-rich repeat-containing protein 26 (Homo sapiens) (UniProt Q12791+Q2I0M4); assay: as above; settings: U2OS BacMam BK variants, F380Y/Slo1WT/gamma1, at 30 µM
Sequence of Calcium-activated potassium channel subunit alpha-1 (Homo sapiens) + Leucine-rich repeat-containing protein 26 (Homo sapiens) (Q2I0M4 whole entry, looked up, one chain of several): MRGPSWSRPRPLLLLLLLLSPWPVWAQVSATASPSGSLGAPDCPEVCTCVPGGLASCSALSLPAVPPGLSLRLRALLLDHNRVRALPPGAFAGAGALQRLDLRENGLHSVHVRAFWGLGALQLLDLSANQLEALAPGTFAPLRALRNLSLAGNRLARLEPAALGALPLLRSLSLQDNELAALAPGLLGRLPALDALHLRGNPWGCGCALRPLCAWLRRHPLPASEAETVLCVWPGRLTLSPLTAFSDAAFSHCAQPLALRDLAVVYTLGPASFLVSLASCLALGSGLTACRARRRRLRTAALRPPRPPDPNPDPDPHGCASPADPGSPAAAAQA

R275C = assay: as above; settings: U2OS BacMam BK variants, at 30 µM
R275C/beta1 = assay: as above; settings: U2OS BacMam BK variants, at 30 µM
R275C/beta2Delta = assay: as above; settings: U2OS BacMam BK variants, at 30 µM
R275C/beta4 = assay: as above; settings: U2OS BacMam BK variants, at 30 µM
R275C/Slo1WT/beta2 = assay: as above; settings: U2OS BacMam BK variants, at 30 µM

Row | SMILES | inhibition [1] | score [2] | cytochrome c release ratio [3] | inhibition of aggregation [4] | glutamate uptake change [5] | fluorescence ratio [6] | inhibition [7] | inhibition [8] | fluorescence ratio [9] | z-score [10] | log fold change Tl+ flux (F380Y/beta4) | log fold change Tl+ flux [11] | log fold change Tl+ flux (R275C) | log fold change Tl+ flux (R275C/beta1) | log fold change Tl+ flux (R275C/beta2Delta) | log fold change Tl+ flux (R275C/beta4) | log fold change Tl+ flux (R275C/Slo1WT/beta2)
1 | NNCCc1ccccc1 | 3.3% | 0.97 | 1.02 | 15.4% | 2.77% | 0.99 (inactive) and 1.14 (inactive) | 1.19% (inactive) and -5.91% (inactive) | -0.87% (inactive) and -0.48% (inactive) | 0.96 (inactive) and 1.02 (inactive) | 0.14 (inactive) and 0.22 (inactive) and 0.6 (inactive) | 0.00368 (inactive) | -0.00263 (inactive) | -0.025 (inactive) | 0.00562 (inactive) | -0.0402 (inactive) | -0.0112 (inactive) | 0.022 (inactive)
2 | OC(Cn1cncn1)(Cn1cncn1)c1ccc(F)cc1F | -12.6% | 0.67 | 0.79 | 0% | -9.51% | 1.05 (inactive) | -3.18% (inactive) | -4.29% (inactive) | 1.02 (inactive) | 1.3 (inactive) and 0.555 (inactive) | 0.0309 (inactive) | -0.0185 (inactive) | 0.0468 (inactive) | 0.023 (inactive) | 0.0182 (inactive) | 0.0436 (inactive) | 0.0134 (inactive)
3 | O=C(O)c1cccnc1 | 1.52% | 1.31 | 0.86 | 67.8% | -8.8% | 1.05 (inactive) | – | – | 0.99 (inactive) | 0.63 (inactive) | 0.0275 (inactive) | -4.3e-05 (inactive) | 0.0183 (inactive) | -0.00198 (inactive) | 0.0288 (inactive) | 0.0274 (inactive) | -0.00368 (inactive)
4 | COc1ccc(Cl)cc1C(=O)NCCc1ccc(S(=O)(=O)NC(=O)NC2CCCCC2)cc1 | 0.35% | -0.18 | 1.09 | 45% | 34.4% | 0.97 (inactive) | -2.27% (inactive) | 1.05% (inactive) | 0.97 (inactive) | – | 0.115 (active) | 0.0583 (inactive) | 0.027 (inactive) | 0.142 (active) | 0.0874 (inactive) | 0.162 (active) | 0.00644 (inactive)
5 | CCOC(=O)C1=C(C)NC(C)=C(C(=O)OC)C1c1cccc([N+](=O)[O-])c1 (stereo unspecified) | – | – | – | – | – | 1 (inactive) | 4.36% (inactive) | 8.37% (inactive) | 1.03 (inactive) | – | -0.0639 (inactive) | 0.00177 (inactive) | 0.0204 (inactive) | 0.00401 (inactive) | -0.0485 (inactive) | -0.023 (inactive) | 0.016 (inactive)
